Source: PubChem BioAssay AID1159580 (chemical genetic matrix, 2015)
Several values for one entry are separate records, joined by “and”; a condition that tells them apart may be missing. Equal values may be shown once. Among all 5,500 compounds or so, about 2,000 (36%) were called active. About 18% were inconclusive and are not listed. Cut-off read from the data, not from the text of the source: active = normalized growth mostly below about 0.91 (no sharp cut-off); inconclusive = no clear call, values can overlap the other calls; inactive = mostly above about 0.92. Some of the results follow.

Assay: chemical genetic growth profiling, strain panel (AID 1159580);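 note: tested at 20 µM; growth read once vehicle control cultures reached saturation at 30 °C; 1 = growth at the plate median or of vehicle wells; lower values mean less growth of the strain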
Settings: growth OD

Measured: normalized growth

OCCN1CCN(CCCN2c3ccccc3Sc3ccc(Cl)cc32)CC1
inactive: S. cerevisiae deletion strains, locus YJR075W, strain HOC1, stronger effect = lower value 1 | S. cerevisiae deletion strains, locus YKL009W, strain mrt4, stronger effect = lower value 0.982 | S. cerevisiae deletion strains, locus YKL068W, stronger effect = lower value 0.999 | S. cerevisiae deletion strains, locus YKL085W, strain MDH1 (second series), stronger effect = lower value 1 | S. cerevisiae deletion strains, locus YKL085W, strain MDH1, stronger effect = lower value 1 | S. cerevisiae deletion strains, locus YKL160W, strain elf1, stronger effect = lower value 0.996 | S. cerevisiae deletion strains, locus YKL190W, strain CNB1, stronger effect = lower value 1.01 | S. cerevisiae deletion strains, locus YKR001C, strain vps1, stronger effect = lower value 1.03 | S. cerevisiae deletion strains, locus YKR026C, strain gcn3, stronger effect = lower value 1 | S. cerevisiae deletion strains, locus YKR091W, strain srl3, stronger effect = lower value 1 | S. cerevisiae deletion strains, locus YLL001W, strain dnm1, stronger effect = lower value 1.01 | S. cerevisiae deletion strains, locus YLL026W, stronger effect = lower value 0.999 | S. cerevisiae deletion strains, locus YLL041C, strain sdh2, stronger effect = lower value 1 | S. cerevisiae deletion strains, locus YLR027C, strain aat2, stronger effect = lower value 1 | S. cerevisiae deletion strains, locus YLR039C, strain RIC1, stronger effect = lower value 1.24 | S. cerevisiae deletion strains, locus YLR058C, strain SHM2, stronger effect = lower value 1.01 | S. cerevisiae deletion strains, locus YLR102C, strain apc9, stronger effect = lower value 0.991 | S. cerevisiae deletion strains, locus YLR113W, strain HOG1, stronger effect = lower value 0.98 | S. cerevisiae deletion strains, locus YLR221C, strain rsa3, stronger effect = lower value 1 | S. cerevisiae deletion strains, locus YLR258W, strain gsy2, stronger effect = lower value 1 | S. cerevisiae deletion strains, locus YLR262C, strain YPT6 (second series), stronger effect = lower value 1.06 | S. cerevisiae deletion strains, locus YLR262C, strain YPT6, stronger effect = lower value 1.32 | S. cerevisiae deletion strains, locus YLR268W, strain sec22, stronger effect = lower value 0.935 | S. cerevisiae deletion strains, locus YLR320W, strain mms22, stronger effect = lower value 0.964 | S. cerevisiae deletion strains, locus YLR330W, strain CHS5, stronger effect = lower value 1.01 | S. cerevisiae deletion strains, locus YLR342W, strain FKS1 (second series), stronger effect = lower value 0.958 | S. cerevisiae deletion strains, locus YLR342W, strain FKS1, stronger effect = lower value 0.994 | S. cerevisiae deletion strains, locus YLR357W, strain rsc2, stronger effect = lower value 0.983 | S. cerevisiae deletion strains, locus YLR370C, strain arc18, stronger effect = lower value 1 | S. cerevisiae deletion strains, locus YLR371W, strain rom2, stronger effect = lower value 0.992 | S. cerevisiae deletion strains, locus YLR384C, strain iki3, stronger effect = lower value 1 | S. cerevisiae deletion strains, locus YLR418C, strain cdc73, stronger effect = lower value 0.894 | S. cerevisiae deletion strains, locus YML016C, strain PPZ1, stronger effect = lower value 1.02 | S. cerevisiae deletion strains, locus YML032C, strain rad52, stronger effect = lower value 0.961 | S. cerevisiae deletion strains, locus YML120C, strain ndi1, stronger effect = lower value 1 | S. cerevisiae deletion strains, locus YML124C, strain tub3, stronger effect = lower value 0.991 | S. cerevisiae deletion strains, locus YMR058W, strain fet3, stronger effect = lower value 0.995 | S. cerevisiae deletion strains, locus YMR078C, strain ctf18, stronger effect = lower value 0.986 | S. cerevisiae deletion strains, locus YMR125W, strain sto1, stronger effect = lower value 1.01 | S. cerevisiae deletion strains, locus YMR129W, stronger effect = lower value 1 | S. cerevisiae deletion strains, locus YMR205C, strain PFK2, stronger effect = lower value 0.977 | S. cerevisiae deletion strains, locus YMR223W, strain ubp8, stronger effect = lower value 0.984 | S. cerevisiae deletion strains, locus YMR231W, strain pep5, stronger effect = lower value 1 | S. cerevisiae deletion strains, locus YMR263W, strain SAP30, stronger effect = lower value 1 | S. cerevisiae deletion strains, locus YMR307W, strain GAS1, stronger effect = lower value 1.1 | S. cerevisiae deletion strains, locus YNL067W, strain RPL9B, stronger effect = lower value 0.989 | S. cerevisiae deletion strains, locus YNL071W, strain lat1, stronger effect = lower value 1.01 | S. cerevisiae deletion strains, locus YNL128W, strain TEP1, stronger effect = lower value 1 | S. cerevisiae deletion strains, locus YNL153C, strain GIM3, stronger effect = lower value 0.983 and 0.891 | S. cerevisiae deletion strains, locus YNL175C, strain NOP13, stronger effect = lower value 1.03 | S. cerevisiae deletion strains, locus YNL183C, strain NPR1, stronger effect = lower value 0.947 | S. cerevisiae deletion strains, locus YNL197C, strain WHI3, stronger effect = lower value 1.02 | S. cerevisiae deletion strains, locus YNL209W, strain ssb2, stronger effect = lower value 0.997 | S. cerevisiae deletion strains, locus YNL224C, strain SQS1, stronger effect = lower value 1.02 | S. cerevisiae deletion strains, locus YNL233W, strain BNI4, stronger effect = lower value 0.986 | S. cerevisiae deletion strains, locus YNL248C, strain rpa49, stronger effect = lower value 0.998 | S. cerevisiae deletion strains, locus YNL250W, strain rad50, stronger effect = lower value 0.985 | S. cerevisiae deletion strains, locus YNL271C, strain bni1, stronger effect = lower value 0.996 | S. cerevisiae deletion strains, locus YNL298W, strain CLA4, stronger effect = lower value 0.976 | S. cerevisiae deletion strains, locus YNL307C, strain MCK1, stronger effect = lower value 0.973 | S. cerevisiae deletion strains, locus YNL322C, strain KRE1 (second series), stronger effect = lower value 1 | S. cerevisiae deletion strains, locus YNL322C, strain KRE1, stronger effect = lower value 1.01 | S. cerevisiae deletion strains, locus YNR049C, strain mso1, stronger effect = lower value 1.01 | S. cerevisiae deletion strains, locus YNR052C, strain pop2, stronger effect = lower value 1 | S. cerevisiae deletion strains, locus YOL006C, strain TOP1, stronger effect = lower value 1.01 | S. cerevisiae deletion strains, locus YOL012C, strain htz1 0.889 | S. cerevisiae deletion strains, locus YOL147C, strain pex11, stronger effect = lower value 0.992 | S. cerevisiae deletion strains, locus YOR001W, strain rrp6, stronger effect = lower value 0.976 | S. cerevisiae deletion strains, locus YOR061W, strain CKA2, stronger effect = lower value 1.02 | S. cerevisiae deletion strains, locus YOR069W, strain VPS5, stronger effect = lower value 1.01 | S. cerevisiae deletion strains, locus YOR070C, strain gyp1, stronger effect = lower value 0.994 | S. cerevisiae deletion strains, locus YOR080W, strain dia2, stronger effect = lower value 1 | S. cerevisiae deletion strains, locus YOR083W, strain WHI5 (second series), stronger effect = lower value 0.973 | S. cerevisiae deletion strains, locus YOR083W, strain WHI5, stronger effect = lower value 0.991 | S. cerevisiae deletion strains, locus YOR106W, strain vam3, stronger effect = lower value 0.962 | S. cerevisiae deletion strains, locus YOR136W, strain idh2, stronger effect = lower value 0.998 | S. cerevisiae deletion strains, locus YOR144C, strain elg1, stronger effect = lower value 1 | S. cerevisiae deletion strains, locus YOR184W, strain ser1, stronger effect = lower value 0.985 | S. cerevisiae deletion strains, locus YOR231W, strain MKK1, stronger effect = lower value 0.997 | S. cerevisiae deletion strains, locus YOR265W, strain rbl2, stronger effect = lower value 0.998 | S. cerevisiae deletion strains, locus YOR270C, strain vph1, stronger effect = lower value 1.04 | S. cerevisiae deletion strains, locus YOR290C, strain snf2, stronger effect = lower value 0.968 | S. cerevisiae deletion strains, locus YOR316C, strain cot1, stronger effect = lower value 0.994 | S. cerevisiae deletion strains, locus YPL051W, strain arl3, stronger effect = lower value 0.975 | S. cerevisiae deletion strains, locus YPL055C, strain LGE1, stronger effect = lower value 0.99 | S. cerevisiae deletion strains, locus YPL078C, strain atp4, stronger effect = lower value 1 | S. cerevisiae deletion strains, locus YPL106C, strain sse1, stronger effect = lower value 1.03 | S. cerevisiae deletion strains, locus YPL240C, strain hsp82, stronger effect = lower value 0.995 | S. cerevisiae deletion strains, locus YPL241C, strain CIN2, stronger effect = lower value 1.02 | S. cerevisiae deletion strains, locus YPL256C, strain CLN2, stronger effect = lower value 1.01 | S. cerevisiae deletion strains, locus YPR119W, strain clb2, stronger effect = lower value 0.991 | S. cerevisiae deletion strains, locus YPR141C, strain kar3, stronger effect = lower value 0.996 | S. cerevisiae deletion strains, locus YPR163C, strain tif3, stronger effect = lower value 0.987 | S. cerevisiae deletion strains, locus YPR167C, strain met16, stronger effect = lower value 1 | S. cerevisiae deletion strains, strain wtn01, stronger effect = lower value 0.951 | S. cerevisiae strains, strain wild type, stronger effect = lower value 1.01
